In PubChem BioAssay AID1159580 (chemical genetic matrix, 2015):
Hit rate of the full screen: of about 5,500 compounds, about 2,000 (36%) were called active. Not shown: some 18% with an inconclusive outcome. Rule as the data show it: active = normalized growth mostly below about 0.91 (no sharp cut-off); inconclusive = no clear call, values can overlap the other calls; inactive = mostly above about 0.92. The list shows a part of the results.

Experiment: chemical genetic growth profiling, strain panel (AID 1159580);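 also: tested at 20 µM; growth read once vehicle control cultures reached saturation at 30 °C; 1 = growth at the plate median or of vehicle wells; lower values mean less growth of the strain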
Conditions: S. cerevisiae deletion strains, growth OD

Measured: normalized growth

COc1cc2c(cc1OC)-c1cc(=Nc3c(C)cc(C)cc3C)n(C)c(=O)n1CC2
inactive: locus YAL040C, strain CLN3, active compounds read low 0.995 | locus YCL061C, strain MRC1 (second series), active compounds read low 0.998 | locus YDR363W, strain ESC2, active compounds read low 1 | locus YER002W, strain NOP16, active compounds read low 1.02 | locus YGR078C, strain PAC10, active compounds read low 1.01 | locus YJR075W, strain HOC1, active compounds read low 0.97 | locus YMR307W, strain GAS1, active compounds read low 0.998 | locus YNL153C, strain GIM3, active compounds read low 0.999 | locus YNL175C, strain NOP13, active compounds read low 0.996 | locus YNL197C, strain WHI3, active compounds read low 1.01 | locus YNL224C, strain SQS1, active compounds read low 1.01 | locus YOR083W, strain WHI5 (second series), active compounds read low 1.02 | locus YPL241C, strain CIN2, active compounds read low 0.993
